Results taken from PubChem BioAssay (EPA / NIEHS).
Activity calls are given as the source filed them. How the source made its calls: active means hit-call score of the fitted dose curve at least 0.9, where 1 is the maximum; inactive means score below 0.9.

Molecular target: Nuclear respiratory factor 1 (Homo sapiens) (UniProt Q16656)
Experiment: ATG_NRF1_CIS: Attagene CIS-FACTORIAL HepG2 Assay for human Nuclear Respiratory Factor 1 (NRF1) Orphan Gene (AID 2282987)
Conditions: HepG2 NRF1 cis-element reporter, Attagene multiplex; actives raise or lower the signal
Method: ATG_CIS is a cell-based, multiplexed-readout assay that uses HepG2, a human liver cell line, with measurements taken at 24 hours after chemical dosing in a 24-well plate.ATG_NRF1_CIS is one of 52 assay component(s) measured or calculated from the ATG_CIS assay. It is designed to make measurements of mRNA induction, a form of inducible reporter, as detected with fluorescence intensity signals by Reverse transcription polymerase chain reaction (RT-PCR) and Capillary electrophoresis technology.Data from the assay component ATG_NRF1_CIS was analyzed into 1 assay endpoint. This assay endpoint, ATG_NRF1_CIS, was analyzed with bidirectional fitting relative to DMSO as the negative control and baseline of activity. Using a type of inducible reporter, measures of mRNA for gain or loss-of-signal activity can be used to understand the reporter gene at the transcription factor-level as they relate to the gene NRF1. Furthermore, this assay endpoint can be referred to as a primary readout, because this assay has produced multiple assay endpoints where this one serves a reporter gene function. To generalize the intended target to other relatable targets, this assay endpoint is annotated to the dna binding intended target family, where the subfamily is nuclear respiratory factors.
Human liver HepG2 cells are transiently transfected with multiple reporter transcription units (MRTUs) in 6-well plates using FuGene 6 reagent (Roche; 3 ml FuGene/1 mg DNA). The MRTU constructs are regulated by a cis-regulating element (promoter). […] A major difference between the CIS and TRANS system is that in CIS activities of endogenous TFs are measured, whereas the TRANS assay evaluates changes in activities of exogenous, chimeric NR-Gal4 proteins. […] At the end of 24 hour incubation, total RNA was isolated using TriZol reagent (Invitrogen). The isolated RNA is then reverse-transcribed using oligo(dT) primer and Mo-MLV reverse transcriptase (Invitrogen) with DNAse I (Ambion) treatment for 30 min. The one-tenth of the produced cDNA was amplified by PCR using Taq DNA polymerase (Invitrogen) and two reporter sequence-specific primers. The PCR products were fluorescently labeled by primer extension with 6-arboxyfluorescein (6-FAM) 5'-labeled reporter sequence-specific primer (2 min at 95 C, 20 s at 68 C and 10 min at 72 C) and these products were digested with 5U of HpaI (New England Biolabs) for 2h at 37 C. The fragments were purified using Qiaquick PCR columns (Qiagen), analyzed on an ABI 3130xL genetic analyzer (Applied Biosystems) with peak positions identified by using a set of X-rhodamine (ROX)-labeled MapMarker1000 molecular weight standards (BioVentures). The raw capillary electrophoresis data was processed using Attagraph software (Attagene).

Sequence of Nuclear respiratory factor 1 (Homo sapiens) (Q16656 whole entry, looked up): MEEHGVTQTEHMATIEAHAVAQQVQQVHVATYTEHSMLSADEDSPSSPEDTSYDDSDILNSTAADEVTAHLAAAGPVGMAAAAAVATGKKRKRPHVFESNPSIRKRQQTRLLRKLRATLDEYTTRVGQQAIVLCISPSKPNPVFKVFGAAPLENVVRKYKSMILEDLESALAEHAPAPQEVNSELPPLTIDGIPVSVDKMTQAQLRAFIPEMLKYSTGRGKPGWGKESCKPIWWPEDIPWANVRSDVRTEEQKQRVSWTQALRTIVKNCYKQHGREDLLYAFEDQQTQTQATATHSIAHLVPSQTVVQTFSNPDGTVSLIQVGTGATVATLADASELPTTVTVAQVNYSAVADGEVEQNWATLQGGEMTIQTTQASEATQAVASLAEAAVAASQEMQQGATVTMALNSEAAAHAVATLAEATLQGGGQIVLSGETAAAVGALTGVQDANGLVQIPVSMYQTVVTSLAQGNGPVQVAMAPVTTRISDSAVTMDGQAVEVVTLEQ

| Compound | outcome | AC50 |
| --- | --- | --- |
| CCCCCCC=O | inactive |  |
| CC(C)(C)NC(=O)[C@H]1CC[C@H]2[C@@H]3CC[C@H]4NC(=O)C=C[C@]4(C)[C@H]3CC[C@]12C | inactive |  |
| Cc1ccc(S(=O)(=O)N=C=O)cc1 | inactive |  |
| Cc1ccc(C)c(OCCCC(C)(C)C(=O)O)c1 | inactive |  |
| C=CC(C)(O)CC/C=C(\C)CC (stereo not given) | inactive |  |
| C[Si]1(C)O[Si](C)(C)O[Si](C)(C)O[Si](C)(C)O[Si](C)(C)O1 | inactive |  |
| O=C(O)CCC(=O)O | inactive |  |
| C=C(C)[C@@H]1CC=C(C)CC1 | inactive |  |
| CCCCCC[C@@H](O)C/C=C\CCCCCCCC(=O)OCC(O)CO (stereo not given in full) |  | 179 µM (active) |
| CCOC(=O)C1=NN(c2ccc(Cl)cc2Cl)C(C)(C(=O)OCC)C1 (stereo not given) | inactive |  |
| c1ccc2c(c1)[nH]c1ccccc12 | inactive |  |
| CCCc1ccc(O)c(OC)c1 | inactive |  |
| CC(C)(c1ccccc1)c1ccc(Nc2ccc(C(C)(C)c3ccccc3)cc2)cc1 | inactive |  |
| CCCCC1CCC(=O)O1 (stereo not given) | inactive |  |
| CC(=O)OC/C=C(/C)CCC=C(C)C | inactive |  |
| O=C(O[C@@H]1Cc2c(O)cc(O)cc2O[C@@H]1c1cc(O)c(O)c(O)c1)c1cc(O)c(O)c(O)c1 | inactive |  |
| C1CCSC1 | inactive |  |
| O=c1c(O)c(-c2ccc(O)cc2O)oc2cc(O)cc(O)c12 | inactive |  |
| O=C1CCCCC1C1CCCCC1 (stereo not given) | inactive |  |
| CC1=NN(c2ccc(S(=O)(=O)O)cc2)C(=O)C1N=Nc1ccccc1 (stereo not given) | inactive |  |

| Compound | outcome | AC50 |
| --- | --- | --- |
| C=CC(=O)NC(C)(C)C | inactive |  |
| CC(C)CC(=O)OCc1ccccc1 | inactive |  |
| O=C1CCCN1C1CCCCC1 | inactive |  |
| CCCCOC(=O)C(C)CC (stereo not given) | inactive |  |
| N#CC1(N)CCCCC1 | inactive |  |
| CC(=O)C(C)C | inactive |  |
| CCCCOCCOCCOC(C)=O | inactive |  |
| CCc1cccc(C)c1N(C(=O)CS(=O)(=O)O)C(C)COC (stereo not given) | inactive |  |
| Cc1c(Cl)cccc1Cl | inactive |  |
| CCCC/C=C/C=C\C=O | inactive |  |
| O=S(=O)(O)c1ccc(N=Nc2c(O)ccc3ccccc23)cc1 | inactive |  |
| CC1=CC=C(C(C)C)CC1 | inactive |  |
| CCCCC(CC)COC(=O)/C=C/c1ccc(OC)cc1 (stereo not given) | inactive |  |
| CC1=CP(=O)(c2ccccc2)CC1 (stereo not given) | inactive |  |
| CC1(C)C(=O)N(CO)C(=O)N1CO | inactive |  |
| CCCCOCC(C)O (stereo not given) | inactive |  |
| CC(=O)OCCc1ccccc1 | inactive |  |
| CCCCC1C(=O)N(c2ccccc2)N(c2ccccc2)C1=O | inactive |  |
| CCC(=O)C1CC(C(C)C)CC=C1C (stereo not given) | inactive |  |
| C=CC(=O)O[C@H]1C[C@@H]2CC[C@@]1(C)C2(C)C | inactive |  |
